# Screening results as filed in PubChem.
# Compounds with a hit are over-represented: about 2.4% of the library has one in this group of screens.
# D2 ag-1: human D2 receptor agonism in beta-arrestin assay; P14416; DiscoveRx PathHunter D2 beta-arrestin, luminescence, 90 min; 100% = 57 uM dopamine signal; activation, % (no concentration beside the values); 0.084% of 360,000 active; AID 624465; in the data active means activation above about 40%; inconclusive means between about 15% and that limit
# Target sequence (P14416 whole entry, looked up): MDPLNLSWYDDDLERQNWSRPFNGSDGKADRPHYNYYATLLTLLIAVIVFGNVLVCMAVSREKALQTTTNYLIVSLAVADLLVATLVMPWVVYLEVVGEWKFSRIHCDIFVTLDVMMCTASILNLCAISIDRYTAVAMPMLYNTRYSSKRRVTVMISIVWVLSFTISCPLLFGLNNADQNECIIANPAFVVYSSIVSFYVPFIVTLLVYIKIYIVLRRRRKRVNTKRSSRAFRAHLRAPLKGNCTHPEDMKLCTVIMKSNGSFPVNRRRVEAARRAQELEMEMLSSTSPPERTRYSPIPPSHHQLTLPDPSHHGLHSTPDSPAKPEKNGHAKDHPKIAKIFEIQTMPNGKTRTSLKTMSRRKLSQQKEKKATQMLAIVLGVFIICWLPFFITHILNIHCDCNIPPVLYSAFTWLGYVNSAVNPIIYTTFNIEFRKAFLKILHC
#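 Agonist mode: compounds alone added to overnight-plated D2 PathHunter cells for 90 min at 37 C, with 57 uM final dopamine (EC100) defining full response. Beta-arrestin recruitment detected by chemiluminescent reagent, read after 1 h at ambient temperature.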
# D2 antag: D2 dopamine receptor (human) antagonism. P14416. HEK293 TREx D2 cells, calcium flux, dopamine EC80. inhibition, % at 10 µM. 2% of 340,000 active; in the data active means inhibition above about 30%; inactive means below that, where a call was filed; further: 0% is about no effect
#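 Compounds are added to dye-loaded, induced HEK293 T-REx cells coupled to calcium release via D2; after a 3 min kinetic read an EC80 dopamine stimulus is given and fluorescence is recorded for 3 more min.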
# D2 PAM-1: potentiates the human D2 dopamine receptor allosterically; DiscoveRx D2 beta-arrestin cells, luminescence, 90 min; 100% = 57 uM dopamine signal; potentiation, % (concentration not given with the values); 0.23% of 360,000 active; AID 624464; P14416; in the data active means potentiation above about 50%; inconclusive means mostly about 30% to 49%
#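 D2 cells co-treated with compound plus 50 nM dopamine (EC20) for 90 min at 37 deg C to detect potentiation. Beta-arrestin recruitment was read as enzyme-fragment luminescence after 1 h at ambient temperature. Full response was set by 57 uM dopamine.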
# D2 ag-2: D2 dopamine receptor (human) agonism; activation, % at 2 µM; AID 485358; P14416; HEK293 T-REx D2 cells, calcium flux agonist mode; 0.53% of 340,000 active;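 active means activation over 3 SD above normal in the single-dose calcium agonist read, cut at about 30% in these data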; further: 0% is about no effect
#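 HEK293 Trex D2 cells, tetracycline-induced, o/n 30 C 5% CO2; no-wash Ca dye, RT 30–90 min; 10-cycle baseline, 23 nl cpd added, kinetic Ca read 180 s; agonist hits = positive Ca response.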
# D2 PAM-2: D2 dopamine receptor (human) potentiation; P14416; HEK293 T-REx D2, calcium flux, EC20 dopamine potentiation; potentiation, % at 10 µM; 0.34% of 340,000 active; AID 485347;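 active means potentiation over 3 SD above the plate norm, cut at about 30% in these data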; further: 0% is about no effect
#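 Potentiation of an EC20 dopamine calcium response measured kinetically over 180 s, after a preceding 180 s compound-only read flagging agonists. Cells: inducible Hek293 Trex D2 line, 4000/well, cultured overnight at 30 C before dye loading.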
# * = called active by the depositor; ? = inconclusive; . = no result given.
SMILES,D2 ag-1,D2 antag,D2 PAM-1,D2 ag-2,D2 PAM-2
CN1CCN(CC(=O)Nc2ccccc2[N+](=O)[O-])CC1,-3,-6,-22,1,-4
O=C(COC(=O)C1C2CC3OC(=O)C1C3C2)Nc1ccccc1 (stereo unspecified),2,69*,-1,-2,7
COc1ccc(OCC(=O)Nc2ccc3c(c2)nc(CN2CCCC2)n3C)cc1,-1,45*,-34,0,-36
COc1cc(/C=C2\CC/C(=C\c3ccc(OCCO)c(OC)c3)C2=O)ccc1OCCO,10,0,9,76*,21
O=C(Oc1ccc(Br)cc1C(=S)N1CCOCC1)c1ccc([N+](=O)[O-])cc1[N+](=O)[O-],?,-4,56*,1,37*
Cc1ccc(CN(C(=O)COc2ccccc2Cl)c2ccccn2)o1,.,.,.,.,-16
N/C(=N\OC(=O)c1ccc(Cl)cc1)c1ccccn1,15,-13,16,1,4
COc1ccc(NC(=O)CN(C)C(=O)CN2C(=O)c3ccc([N+](=O)[O-])cc3C2=O)cc1,11,0,66*,1,-5
COCCn1nnnc1CN1CCN(c2cccc(C(F)(F)F)c2)CC1,-1,19,2,0,5
CN(C(=O)CN1C(=O)C2C3CC(C(Br)C3Br)C2C1=O)C1CCCCC1 (stereo unspecified),2,31*,0,0,9
CC(=O)c1ccc(NC(=O)CSc2nccn2Cc2ccc3c(c2)OCO3)cc1,.,.,.,0,1
COc1ccccc1N1CCN(C2CCCN(Cc3ccc(Cl)cc3)C2)CC1 (stereo unspecified),0,37*,-25,0,-21
CC(=O)NCCC(=O)Nc1ncc(S(=O)(=O)c2ccc([N+](=O)[O-])cc2)s1,10,-19,52*,0,7
Cc1ccc(N=Cc2sc(O)c3ccccc23)cc1,12,-6,-1,65*,-7
CC1CC(C)CN(CCOCCSc2ccc(Cl)cc2)C1 (stereo unspecified),1,65*,-5,-1,-25
O=C(NCCCNCCCNC(=O)c1ccccn1)c1ccccn1,-1,74*,-25,0,4
CC(C)(C)NC(=O)C1c2ccccc2Oc2ccccc21,-4,47*,7,0,12
COc1ccc(C2(c3ccc(OC)cc3)NC(=O)N(CC(=O)NC(C)C)C2=O)cc1,-2,-14,-5,1,2
COc1ccc(-n2c(CN3CCN(c4ccccn4)CC3)nc3ccc([N+](=O)[O-])cc3c2=O)c(OC)c1,0,6,-8,36*,-6
CCC(=O)N/C(N)=N/c1nc(C)c2cc(OC)ccc2n1,1,.,-8,.,.
CCCCCn1c(=O)[nH]c2cc(C(=O)N3CCN(Cc4ccc5c(c4)OCO5)CC3)ccc2c1=O,5,14,-9,38*,-17
COC(=O)c1ccccc1NS(=O)(=O)c1ccc(F)cc1,-4,32*,-10,0,44*
COC(=O)c1ccccc1NC(=O)CSc1nnc2cc(C)c3cc(C)cc(C)c3n12,.,.,.,-2,11
O=C1CN(C(=O)COC(=O)c2ccc([N+](=O)[O-])s2)c2ccccc2N1,?,.,69*,.,.
Cc1ccccc1OCCC(=O)N1CCN(S(=O)(=O)c2ccc(Br)cc2)CC1,-3,55*,-24,-1,4
SMILES,D2 ag-1,D2 antag,D2 PAM-1,D2 ag-2,D2 PAM-2
CCN(CC)c1ccc2cc(-c3nc4ccccc4n3C)c(=O)oc2c1,2,40*,6,72*,-8
COc1ccc(C(=O)c2cn(CC(=O)Nc3ccc4c(c3)OCCO4)c3ccc(OC)cc3c2=O)cc1,.,.,.,1,-10
COc1cccc(N2CCN(C(=O)c3cc4c(OC)c(OC)c(OC)cc4[nH]3)CC2)c1,2,38*,-9,1,-12
Fc1ccc([C@@H]2CCNC[C@H]2COc2ccc3c(c2)OCO3)cc1,3,41*,-6,15,-9
COC(=O)c1ccc(Cl)cc1NC(=O)N1CC=C(c2c[nH]c3ccccc23)CC1,.,.,.,3,-4
COc1cc2c(cc1OC)CN(C(=O)CN1C(=O)c3ccc([N+](=O)[O-])cc3C1=O)CC2,6,0,60*,0,0
O=C1CCCc2[nH]c(=O)c(-c3nc(-c4cccc([N+](=O)[O-])c4)cs3)cc21,.,.,.,0,-7
CC(C)Nc1nc(Cl)nc(NC2CCCCC2)n1,-1,-6,-1,-1,-4
COc1ccc(OC)c(S(=O)(=O)N2c3ccccc3CC2C)c1 (stereo unspecified),-1,33*,-1,0,-5
COc1cc2c(cc1OC)C(COc1ccc3c(C)cc(=O)oc3c1)N(C(=O)Cc1ccc(F)cc1)CC2 (stereo unspecified),.,.,.,0,3
CCn1cnc2cc(NC(=O)c3ccc(C)cc3)ccc21,3,32*,-6,1,4
O=C(CCc1nc(-c2ccccc2)no1)NCc1ccco1,-2,9,-2,0,13
Cn1c(=O)c2sccc2n2c(CCCC(=O)NCc3ccc4c(c3)OCO4)nnc12,-2,-16,-9,0,35*
COc1cc(OC)c(NC(=O)c2nn(C)c3c2COc2ccccc2-3)cc1Cl,.,.,.,-2,5
O=C(c1ccc2c(=O)n(CCc3ccccc3)c(=O)[nH]c2c1)N1CCN(c2ccccc2)CC1,-3,-4,-1,4,30*
CCCN1C=CC(=C/C=C(\C#N)C(=O)OCC)C=C1,.,-6,.,34*,0
CCN(CC)CCOC(=O)c1ccc(Cl)cc1,-5,-5,-46,0,6
CC1=C(C(=O)OCc2ccccc2)C(c2cccc(F)c2)NC(=O)N1 (stereo unspecified),44*,3,72*,-1,1
O=C(Nc1nc2c(s1)CN(Cc1ccccc1)CC2)c1cccc(S(=O)(=O)N2CCc3ccccc32)c1,1,41*,-4,9,-20
COc1cccc(NS(=O)(=O)c2ccc(Br)s2)c1,0,34*,-8,0,8
COC(=O)c1sc(-c2ccccc2)cc1NC(=O)Nc1ccc(F)cc1,.,.,.,-1,0
Cc1ccc2nc3cc([N+](=O)[O-])cc([N+](=O)[O-])c3cc2c1,-18,0,19,0,.
CCN(CC)C(=O)c1c(-c2ccccc2)c(-c2ccccc2)nn(CC)c1=O,.,.,.,.,2
